# Test results: PubChem BioAssay (EPA / NIEHS)
# Records with an inconclusive call do not appear. The source made the active and inactive calls. Rule for the calls, unless noted: active = hit-call score of the fitted dose curve at least 0.9, where 1 is the maximum; inconclusive = response in the unintended direction; inactive = score below 0.9.
# Columns and labels:
# [1] = CCTE_Mundy_HCI_iCellGluta_NOG_NeuronCount: CCTE's Neurite Outgrowth Assay in iCellGluta cells for Neuron Count, Mundy Lab (AID 2284340);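 note: cells fixed about 48 h after compound addition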
# Method in brief: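 Neuron count read by automated high-content imaging of Hoechst 33342 and betaIII-tubulin/Alexa Fluor-488 labelling in human iPSC glutamatergic neurons. Activity fitted relative to DMSO.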
# [2] = CCTE_Mundy_HCI_iCellGluta_NOG_NeuriteCount: CCTE's Neurite Outgrowth Assay in iCellGluta cells for Neurite Count, Mundy Lab (AID 2284342);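 note: chemical exposure about 48 hours starting 2 hours after plating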
# [3] = IUF_NPC1_cytotoxicity_72hr: Cytotoxicity Assessment at 72 hours in the Leibniz Research Institute for Environmental Medicine (IUF) Neural Progenitor Cell Proliferation Assay (NPC1) (AID 2284332);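 note: rising LDH signal means more cytotoxicity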
# Method in brief: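 Membrane-integrity loss is scored from LDH released into the medium, detected as resorufin fluorescence, with activity fitted upward relative to baseline. Test material stays on human fetal-derived progenitor spheres for 72 h.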
# SERPINA7 (gene 6906) = experiment: CCTE_GLTED_hTBG: CCTE's human Thyroxine-binding Globulin (TBG) Inhibition Assay, Great Lakes Toxicology and Ecology Division (GLTED) Lab (AID 2284343);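 note: active chemicals lower fluorescence versus DMSO baseline by displacing probe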
# Method in brief: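 Human thyroxine-binding globulin was exposed to each chemical for 2 hours, during which the ANSA probe could be displaced. Fluorescence was then measured at 380/475 nm, and loss of signal was analysed relative to DMSO.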
# [4] = CCTE_Deisenroth_DEVTOX-GLR_legacy_CellCount: (Legacy) Viability Assessment in CCTE's DevTox GLR-Endo Assay, Deisenroth Lab (AID 2284331; active = hit-call score of the fitted dose curve at least 0.9, where 1 is the maximum; inactive = score below 0.9); details: actives raise or lower the signal
# Method in brief: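 Seed RUES2-GLR 24 h; differentiate 48 h, dosing at 0 and 24 h; fix, stain nuclei; image 5 fields/well; count nuclei. Conc. 1 nM - 200 uM, single technical replicate, n=4 experiments; bidirectional fit vs 0.2% DMSO.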
# [5] = system: SRY-box transcription factor 17 (SOX17) Protein Expression, Deisenroth Lab, SOX17 (gene 64321); experiment: CCTE_Deisenroth_DEVTOX-GLR_legacy_Sox17: (Legacy) CCTE's DevTox GLR-Endo Assay Evaluation of SRY-box transcription factor 17 (SOX17) Protein Expression, Deisenroth Lab (AID 2284341; active = hit-call score of the fitted dose curve at least 0.9, where 1 is the maximum; inactive = score below 0.9); details: actives raise or lower the signal
# Method in brief: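 Using the RUES2-GLR line, compounds are tested as 10-point series during 48-h defined-media differentiation. Sox17 reporter fluorescence per cell determines positivity; endpoint is percentage positive, analysed bidirectionally versus DMSO baseline.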
# [6] = VALA_MIGHUV1_ScratchOnly_WoundArea: VALA Sciences human Umbilical Vein Endothelial Cell Migration (MIGHUV) Assay, Area of Scratch Wound Inhibited Recovery (AID 2284336)
# Method in brief: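 Wound area remaining after 24 h recovery imaged by Hoechst nuclear fluorescence in scratched HUVEC cultures, chemicals added within 30 min of scratching across a 6-point series. Gain of signal fitted against 0.1% DMSO; cytochalasin D positive control.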
# [7] = VALA_TUBHUV_Agonist_TubuleLength: VALA Sciences human Umbilical Vein Endothelial Tubule Formation (TUBHUV) Agonism Assay (AID 2284337)
# Procedure: VALA_TUBHUV_Agonist is a cell-based, multiplexed assay that uses human umbilical vein endothelial cells (HUVEC). Measurements were taken 72 hours after chemical dosing in a 96-well plate.VALA_TUBHUV_Agonist_TubuleLength is the one of two assay components measured from the VALA_TUBHUV_Agonist assay. It is designed to make measurements of tubulogenesis, a form of morphology reporter, as detected with fluorescence intensity signals by HCS Fluorescent Imaging technology. This VALA_TUBHUV1 assay was designed to detect chemical activation of tubulogenesis, i.e. agonism.Data from the assay component VALA_TUBHUV_Agonist_TubuleLength was analyzed at the endpoint, VALA_TUBHUV_Agonist_TubuleLength, in the positive analysis fitting direction relative to DMSO as the negative control and baseline of activity. Using a type of morphology reporter, gain-of-signal activity can be used to understand developmental effects. To generalize the intended target to other relatable targets, this assay endpoint is annotated to the neurodevelopment intended target family, where the subfamily is tubulogenesis.
# This HUVEC-HDF assay was designed to detect chemical suppression of tubulogenesis, i.e. antagonism. […]
# [8] = VALA_TUBIPS_Agonist_CellCount: Viability Assessment in the VALA Sciences human iPS-derived Endothelial Tubule Formation (TUBIPS) Agonism Assay (AID 2284338)
# Procedure: VALA_TUBIPS_Agonist is a cell-based, multiplexed assay that uses human iPS-derived endothelial cells (iPSC). Measurements were taken 72 hours after chemical dosing in a 96-well plate.VALA_TUBIPS_Agonist_CellCount is the one of two assay components measured from the VALA_TUBIPS_Agonist assay. It is designed to make measurements of viability, a form of viability reporter, as detected with fluorescence intensity signals by HCS Fluorescent Imaging technology. Data from the assay component VALA_TUBIPS_Agonist_CellCount was analyzed at the endpoint, VALA_TUBIPS_Agonist_CellCount, in the positive analysis fitting direction relative to DMSO as the negative control and baseline of activity. Using a type of viability reporter, loss-of-signal activity can be used to understand viability. To generalize the intended target to other relatable targets, this assay endpoint is annotated to the cell cycle intended target family, where the subfamily is cell count.
# This HUVEC-HDF assay was designed to detect chemical suppression of tubulogenesis, i.e. antagonism. To measure tubulogenesis antagonism, HUVEC cells were co-cultured with HDF cells at a 1:3 ratio for 3-days in 10 ng/ml VEGF (i.e., favorable conditions with growth factors), then changed to assay medium containing 10 ng/ml VEGF and ToxCast compounds for an additional 3-day period. […]
smiles,measurement,setting,value
C=CCC1=C(C)[C@@H](OC(=O)[C@@H]2[C@@H](C=C(C)C)C2(C)C)CC1=O,outcome,[1],inactive
same,outcome,[2],inactive
CNC(=O)ON=CC(C)(C)SC,outcome,[3],inactive
CCCCC(CC)COC(=O)c1ccccc1C(=O)OCC(CC)CCCC (stereo not drawn),outcome,[3],inactive
same,AC50,[1],18.8 µM (active)
same,AC50,[2],30.4 µM (active)
COP(=S)(OC)Oc1nc(Cl)c(Cl)cc1Cl,outcome,[3],inactive
same,AC50,[1],23.1 µM (active)
same,AC50,[2],27.8 µM (active)
COC(=O)N(OC)c1ccccc1COc1ccn(-c2ccc(Cl)cc2)n1,outcome,[3],inactive
same,AC50,[1],12.7 µM (active)
same,AC50,[2],3.35 µM (active)
C#CCOS(=O)OC1CCCCC1Oc1ccc(C(C)(C)C)cc1 (stereo not drawn),AC50,SERPINA7 (gene 6906),25.2 µM (active)
CO/C=C(/C(=O)OC)c1ccccc1Oc1cc(Oc2ccccc2C#N)ncn1,outcome,[3],inactive
same,AC50,[1],66 µM (active)
same,AC50,[2],21.5 µM (active)
CCOc1cc(Oc2ccc(C(F)(F)F)cc2Cl)ccc1[N+](=O)[O-],outcome,[3],inactive
same,AC50,[1],50 µM (active)
same,AC50,[2],66.4 µM (active)
same,AC50,SERPINA7 (gene 6906),4.86 µM (active)
COC(=O)c1ccccc1C(=O)OC,outcome,[4],inactive
same,outcome,[5],inactive
N#Cc1nn(-c2c(Cl)cc(C(F)(F)F)cc2Cl)c(N)c1S(=O)C(F)(F)F (stereo not drawn),outcome,[3],inactive
same,outcome,[6],inactive
same,outcome,[7],inactive
same,outcome,[8],inactive
same,outcome,[1],inactive
same,outcome,[2],inactive
same,AC50,SERPINA7 (gene 6906),24.6 µM (active)
Cc1cc(Cl)ccc1OCC(=O)O,AC50,SERPINA7 (gene 6906),59.6 µM (active)
CN(C)C(=S)SSC(=S)N(C)C,AC50,[3],20.5 µM (active)
same,AC50,[1],0.0675 µM (active)
same,AC50,[2],0.0447 µM (active)
